Source: PubChem BioAssay AID1159580 (chemical genetic matrix, 2015)
Hit rate of the full screen: of about 5,500 compounds, about 2,000 (36%) were called active. Roughly 18% stayed inconclusive and do not appear here. Cut-off read from the data, not from the text of the source: active = normalized growth mostly below about 0.91 (no sharp cut-off); inconclusive = no clear call, values can overlap the other calls; inactive = mostly above about 0.92. This is one part of the list.

Experiment: chemical genetic growth profiling, strain panel (AID 1159580);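 note: tested at 20 µM; growth read once vehicle control cultures reached saturation at 30 °C; 1 = growth at the plate median or of vehicle wells; lower values mean less growth of the strain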
Conditions: S. cerevisiae deletion strains, growth OD

Measured: normalized growth

CC(C)NC[C@H](O)COc1cccc2[nH]ccc12
inactive: locus YAL013W, strain DEP1, hits give low values 0.999 | locus YAL040C, strain CLN3, hits give low values 0.984 | locus YCL061C, strain MRC1 (second series), hits give low values 1.01 | locus YDR363W, strain ESC2, hits give low values 0.994 | locus YER002W, strain NOP16, hits give low values 0.969 | locus YNL153C, strain GIM3, hits give low values 1.01 | locus YNL175C, strain NOP13, hits give low values 1.01 | locus YNL197C, strain WHI3, hits give low values 1.01 | locus YNL224C, strain SQS1, hits give low values 1.01 | locus YNL322C, strain KRE1, hits give low values 0.999 | locus YOR083W, strain WHI5 (second series), hits give low values 1.05 | locus YPL241C, strain CIN2, hits give low values 1

O=C(Oc1cccc2[nH]ccc12)c1ccc(C(F)(F)F)cc1
active: locus YHR030C, strain SLT2, hits give low values 0.454 | locus YKL048C, strain ELM1, hits give low values 0.786 | locus YLR113W, strain HOG1, hits give low values 0.754 | locus YOR061W, strain CKA2, hits give low values 0.603 | locus YPL256C, strain CLN2, hits give low values 0.75
inactive: locus YAR019C, strain CDC15, hits give low values 0.968 | locus YBL105C, strain PKC1, hits give low values 0.97 | locus YBR135W, strain CKS1, hits give low values 0.974 | locus YBR136W, strain MEC1, hits give low values 0.968 | locus YBR160W, strain CDC28, hits give low values 0.974 | locus YDL017W, strain CDC7, hits give low values 0.965 | locus YDL028C, strain MPS1, hits give low values 0.974 | locus YDL101C, strain DUN1, hits give low values 0.984 | locus YDL108W, strain KIN28, hits give low values 0.971 | locus YDL132W, strain cdc53, hits give low values 0.973 | locus YDL214C, strain PRR2, hits give low values 0.82 | locus YDR052C, strain DBF4, hits give low values 0.972 | locus YDR054C, strain cdc34, hits give low values 0.961 | locus YDR226W, strain ADK1, hits give low values 0.956 | locus YDR477W, strain SNF1, hits give low values 0.814 | locus YER123W, strain YCK3, hits give low values 0.702 | locus YER133W, strain GLC7, hits give low values 0.775 | locus YFL009W, strain cdc4, hits give low values 0.966 | locus YFL029C, strain CAK1, hits give low values 0.968 | locus YFR003C, strain YPI1, hits give low values 0.966 | locus YFR019W, strain FAB1, hits give low values 0.855 | locus YFR028C, strain CDC14, hits give low values 0.955 | locus YGR040W, strain KSS1, hits give low values 0.805 | locus YGR052W, strain FMP48, hits give low values 0.763 | locus YGR092W, strain DBF2, hits give low values 0.634 | locus YHR079C, strain IRE1, hits give low values 0.607 | locus YHR082C, strain KSP1, hits give low values 0.857 | locus YHR205W, strain SCH9, hits give low values 0.862 | locus YIL147C, strain SLN1, hits give low values 0.962 | locus YJL095W, strain BCK1, hits give low values 0.645 | locus YJL128C, strain PBS2, hits give low values 0.933 | locus YJL157C, strain FAR1, hits give low values 0.807 | locus YJR016C, strain ILV3, hits give low values 0.966 | locus YJR066W, strain TOR1 (second series), hits give low values 0.699 | locus YJR066W, strain TOR1, hits give low values 0.679 | locus YKL067W, strain YNK1, hits give low values 0.827 | locus YKL101W, strain HSL1, hits give low values 0.788 | locus YKL193C, strain SDS22, hits give low values 0.964 | locus YKL203C, strain TOR2, hits give low values 0.831 | locus YLR133W, strain CKI1, hits give low values 0.822 | locus YLR403W, strain SFP1, hits give low values 0.831 | locus YML070W, strain DAK1, hits give low values 0.791 | locus YMR001C, strain CDC5, hits give low values 0.964 | locus YMR205C, strain PFK2 (second series), hits give low values 0.862 | locus YMR277W, strain FCP1, hits give low values 0.96 | locus YNL006W, strain LST8, hits give low values 0.969 | locus YNL020C, strain ARK1, hits give low values 0.763 | locus YNL161W, strain CBK1, hits give low values 0.987 | locus YNL183C, strain NPR1, hits give low values 0.769 | locus YNL207W, strain RIO2, hits give low values 0.97 | locus YNL222W, strain SSU72, hits give low values 0.976 | locus YNL307C, strain MCK1 (second series), hits give low values 0.859 | locus YOL078W, strain AVO1, hits give low values 0.978 | locus YOL136C, strain PFK27, hits give low values 0.815 | locus YOR119C, strain RIO1, hits give low values 0.887 | locus YOR231W, strain MKK1, hits give low values 0.755 | locus YOR329C, strain SCD5, hits give low values 0.97 | locus YPL031C, strain PHO85, hits give low values 0.809 | locus YPL153C, strain RAD53, hits give low values 0.757 | locus YPL204W, strain HRR25, hits give low values 0.778 | locus YPL209C, strain IPL1, hits give low values 0.965 | locus YPR025C, strain CCL1, hits give low values 0.975 | locus YPR106W, strain ISR1, hits give low values 0.972 | locus YPR111W, strain DBF20, hits give low values 0.937 | strain NNK1, hits give low values 0.961 | strain TSCII, hits give low values 0.967
